Bioassay records: PubChem, National Center for Advancing Translational Sciences (NCATS)
Rab9 prom act = qHTS Assay for Rab9 Promoter Activators. Huh7 Rab9 promoter-luciferase reporter, luminescence, 24 h. Potency, µM (doses to about 9.22 µM), for inactives: top-dose activation, negative = inhibition, hits mostly activators. 2.8% of 320,000 active; note: % of control where 0% means no effect; nearly all actives have a fitted effect of over 60% in size
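Huh7 cells stably carrying a Rab9 promoter-luciferase reporter, 1500 cells per well in OP-MEM I with 10% FBS, treated with compound 24 hours at 37C. Luciferase activity read by luminescence after 10 minutes with Amplite reagent.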
ELG1 genotox = qHTS screen for small molecules that induce genotoxicity in human embryonic kidney (HEK293T) cells expressing luciferase-tagged ELG1; HEK293T ELG1-luciferase reporter, luminescence, 16 h; Potency, µM (series often up to 46 µM), without a hit: at the top dose activity change, positive = activation, usual class: activators; 1.3% of 330,000 active; note: % of control where 0% means no effect; nearly all actives have a fitted effect of over 60% in size
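Step 1: seed 2,000 HEK293T ELG1-luciferase cells per well. Step 2: add compound or DMSO, incubate 16 hr at 37 °C. Step 3: ONE-Glo, 30 min at room temperature, read luminescence.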
NPC1 prom act = qHTS Assay for NPC1 Promoter Activators | 2.4% of 320,000 active | AID 485313, 2010 | Huh7 NPC1 promoter luciferase reporter, 24 h | Potency, µM (titrated, usually from 9.22 µM), for the others: at the highest dose activation, usual class: activators; note: % of control where 0% means no effect; nearly all actives have a fitted effect of over 60% in size
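Stably transfected Huh7 (NPC1 promoter→luciferase), 1500 cells/well in Opti-MEM + 10% FBS, 2 h settle, then compound 24 h at 37 °C. Luminescence after 10 min with Amplite reagent.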
ELG1 DNA repair = qHTS screen for small molecules that inhibit ELG1-dependent DNA repair in human embryonic kidney (HEK293T) cells expressing luciferase-tagged ELG1 | 2.3% of 330,000 active | AID 504467, 2011 | HEK293T ELG1-luciferase reporter, luminescence, 16 h; DNA damage induced by 5-fluorouridine | Potency, µM (doses to about 46.1 µM), without a hit: at the top dose activity change, negative = inhibition, hits mostly inhibitors; note: % is set by controls: 0 for no effect and ±100 for the full control effect; nearly all actives have a fitted effect of over 55% in size
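HEK293T cells expressing luciferase-tagged ELG1 (2,000/well) received 5-Fluorouridine plus compound or DMSO for 16 hr at 37 °C. Luciferase was read by ONE-Glo luminescence after 30 min at room temperature.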
SMN2 splice enh = qHTS Assay for Enhancers of SMN2 Splice Variant Expression; HEK293 SMN2-luciferase splicing reporter, luminescence, 30-36 h; AID 1458, 2008; 2.8% of 210,000 active; Potency, µM (titrated, usually from 46.1 µM), without a hit: top-dose activity change, positive = activation, most hits filed as activators; note: % of control where 0% means no effect; nearly all actives have a fitted effect of over 55% in size
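qHTS luciferase splicing reporter: luminescence rises when SMN2 exon 7 is included in transfected HEK293 cells. Compound exposure lasted 30-36 h at 37C, with 4.5 mM final sodium butyrate as control, followed by a ONE-Glo read.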
FLuc counter = qHTS profiling assay for firefly luciferase inhibitor/activator using purifed enzyme and Km concentrations of substrates (counterscreen for miR-21 project); purified FLuc, Km substrates, luminescence inhibition; AID 588342, 2011; Potency, µM (doses to about 57.5 µM), for inactives: top-dose activity change, negative = inhibition, usual class: inhibitors; 6.9% of 360,000 active;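 note: plate controls were vehicle for no effect and reference inhibitor for full effect; nearly all actives have a fitted effect of over 55% in size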
Target sequence (P08659 whole entry, looked up): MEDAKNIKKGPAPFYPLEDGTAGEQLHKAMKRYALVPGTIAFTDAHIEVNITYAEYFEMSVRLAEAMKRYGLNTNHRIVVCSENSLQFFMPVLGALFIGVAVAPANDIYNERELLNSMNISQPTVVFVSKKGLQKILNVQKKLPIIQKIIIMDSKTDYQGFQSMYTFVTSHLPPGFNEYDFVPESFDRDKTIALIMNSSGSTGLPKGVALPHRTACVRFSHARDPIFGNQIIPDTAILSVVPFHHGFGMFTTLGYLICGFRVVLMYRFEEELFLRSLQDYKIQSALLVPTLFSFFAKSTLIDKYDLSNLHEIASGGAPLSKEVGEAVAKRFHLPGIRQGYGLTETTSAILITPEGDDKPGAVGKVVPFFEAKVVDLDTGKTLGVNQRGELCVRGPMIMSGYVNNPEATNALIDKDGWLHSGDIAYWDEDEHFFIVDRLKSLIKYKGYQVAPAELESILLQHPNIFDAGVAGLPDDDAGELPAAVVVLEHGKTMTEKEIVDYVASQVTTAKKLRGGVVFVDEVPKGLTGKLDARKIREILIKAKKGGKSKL
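Purified P. pyralis luciferase (10nM final) with 10uM D-luciferin and 10uM ATP (Km levels) in 50mM Tris acetate pH 7.5, 10mM Mg acetate, 0.01% Tween-20, 0.05% BSA; qHTS 6-point titration, ~60 µM downward; luminescence read.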
* = called active by the depositor; ? = inconclusive; · = not tested or not shown; [ ] = dose if it differs, or a comment. The list is not random: actives were taken first. Their share in the collection is about 9.2%. Calls come from the whole dose curve; as a rule, active = well fitted curve in the direction sought with a large enough effect; inconclusive = small, poorly fitted or top-dose-only effect, or another doubt; inactive = no such curve, though single readings can be large; an effect the other way counts as inactive or inconclusive. Potency is the fitted concentration of half-maximal effect.

SMILES	Rab9 prom act	ELG1 genotox	NPC1 prom act	ELG1 DNA repair	SMN2 splice enh	FLuc counter
Cc1ccc2c(cnn2C(=O)CCC(=O)N2CCCCC2)c1	1%	-14%	-1%	21%	·	12µM*
CCc1ccc(OCC(=O)N(Cc2ccco2)Cc2ccccc2Cl)cc1	·	·	·	·	-19%	-15%
CCc1ccc(NC(=O)CSc2nc3ccsc3c(=O)n2C(C)CC)cc1 (stereo not given)	·	·	·	·	·	-2%
COc1cc(/C=C(\C#N)C(N)=O)cc(CSc2nc3ccccc3s2)c1O	·	·	·	·	5%	·
Cc1ccc(C)n1-c1cccc(S(=O)(=O)N2CCOCC2)c1	-6%	26µM*	-11%	?	15%	3%
C/C(=N/NS(=O)(=O)c1ccc(Br)cc1)c1ccc(NC(=O)c2ccc(C)o2)cc1	7%	-1%	2%	26%	14%	24µM*
CCOC(=O)C(=Cc1ccc(OCc2ccc([N+](=O)[O-])cc2)c(OC)c1)C(=O)OCC	-2%	-9%	-3%	18µM*	-13%	15µM*
CN(C)C(=O)N1CCN(c2nc(-c3ccccc3)cs2)CC1	1.1µM*	?	2.2µM*	?	·	3µM*
Cc1cc(NS(=O)(=O)c2ccc(NC(=S)NC(=O)c3ccc(C(C)(C)C)cc3)cc2)no1	1%	2%	-4%	-19%	0%	11µM*
CCN(CC)C(=O)CSc1ncccc1-c1nc2ccccc2[nH]1	1%	5%	1%	?	·	24µM*
Cc1ccc(C(=O)Nc2ccc3c(c2)OCO3)cc1Cl	2.5µM*	4.6µM*	0.89µM*	?	·	2.4µM*
CCc1cc2c(=O)c(-c3cscn3)coc2cc1O	26%	13µM*	26%	?	21%	?
O=C(NC(=S)N1CCN(c2ccc(O)cc2)CC1)c1cccs1	-6%	2%	9%	13µM*	·	-20%
Cc1nnc2ccc(-c3ccc(NS(=O)(=O)c4ccc(F)cc4F)cc3)nn12	-4%	21µM*	-4%	?	·	0%
CCn1cc(Br)c(C(=O)Nc2ccc(OC)cc2)n1	29%	?	?	?	14µM*	15µM*
CC(CC(=O)N1CCN(c2ccccc2)CC1)S(=O)(=O)c1ccc2c(c1)NC(=O)CO2 (stereo not given)	-11%	-13%	8%	10µM*	·	-2%
CC(=O)c1cccc(NC(=O)CCc2nnc3ccc(NCc4ccc5c(c4)OCO5)nn23)c1	0%	0%	-5%	24%	·	-1%
O=C(COc1ccc2c3c(c(=O)oc2c1)CCCC3)NCCCN1CCOCC1	-4%	1%	-1%	12%	·	-3%
CC1=NN(C(N)=S)C(=O)C1N=Nc1ccccc1O (stereo not given)	8%	0%	26%	-5%	·	-5%
COc1cccc(C(=O)NC2CCCc3c2cnn3-c2ccc(C)c(C)c2)c1OC (stereo not given)	-2%	-10%	0%	-14%	·	1%
O=C(Cn1cnc2ccccc2c1=O)NCc1ccc2c(c1)OCO2	-7%	0%	1%	3%	-2%	-3%
CN(C)C=Nc1ncc2c3ccccc3n(CCN(C)C)c2c1C#N	2%	-8%	1%	6.5µM*	-51%	2%
COc1ccc(-c2cc3ccc(OCc4nn[nH]n4)cc3oc2=O)cc1OC	-7%	2%	-1%	13%	15%	15µM*
O=C(/C=C/c1ccccc1)Nc1cccnc1Cl	2.2µM*	18µM*	2.2µM*	?	·	12µM*
O=Cc1ccccc1OCCOc1ccccc1C=O	3%	?	0%	?	?	24µM*
SMILES	Rab9 prom act	ELG1 genotox	NPC1 prom act	ELG1 DNA repair	SMN2 splice enh	FLuc counter
CN1C2CCC1/C(=C/c1cccn1C)C(=O)/C2=C\c1cccn1C	-1%	-10%	-2%	?	-50%	1%
O=c1n(S(=O)(=O)c2cccc3cccnc23)c2ccccc2n1S(=O)(=O)c1cccc2cccnc12	-1%	-2%	-2%	0%	11µM*	-2%
C=COCCNC(=O)Nc1ccc(Cl)c(Cl)c1	?	-3%	?	?	27%	17µM*
Cc1c(C(=O)NC2CC2)oc2ccccc12	-2%	2%	-4%	?	·	?
Cc1ccc(C(=O)Nc2nnc(-c3ccco3)o2)cc1	4µM*	?	3.5µM*	?	13µM*	13µM*
O=c1c2ccccc2nnn1CSc1ccc2c(c1)OCCO2	1.8µM*	18%	1.6µM*	?	7.1µM*	9.5µM*
Nc1c(C(=O)O)sc2nc(-c3ccccc3)cc(-c3ccc(Cl)cc3)c12	-3%	-1%	2%	?	·	0%
CC1(C)Cc2c(sc(NC(=O)Nc3ccccc3)c2C(N)=O)CO1	1.3µM*	?	4.5µM*	?	·	12µM*
COc1ccc(OC)c(Nc2ncc3c(n2)CCN(Cc2cc(OC)c(OC)c(OC)c2)C3)c1	·	·	·	·	·	-5%
O=C(Nc1cccc(NC(=O)c2cccnc2)c1)c1cccnc1	2%	-13%	3%	-18%	-16%	-9%
Cc1ccc(CCNC(=O)CN2C(=O)COc3ccc(S(=O)(=O)N4CCCCCC4)cc32)cc1	·	·	·	·	·	-15%
CN(C)S(=O)(=O)c1ccc(F)c(C(=O)Nc2ccccc2C(=O)NC2CC2)c1	-1%	-1%	0%	-2%	·	·
CCN(CC)C(=O)Oc1ccc2c(=O)c(-c3ccc(OC)cc3)c(C)oc2c1	-1%	-10%	-4%	?	-47%	?
CC(C)c1ccc2oc(-c3cc(N)ccc3O)nc2c1	?	?	0.89µM*	?	25%	0.15µM*
Cc1ccc(-c2csc3nnc(SCC(=O)Nc4nsc(-c5ccccc5)n4)n23)cc1	·	·	·	·	-25%	3%
N#CCCn1cc(C(=O)CN2C(=O)NC3(CCCCCC3)C2=O)c2ccccc21	1%	0%	-2%	8%	·	·
COC(=O)CCC(=O)N1CCCC(N2CCN(c3ccc(OC)cc3)CC2)C1 (stereo not given)	-1%	0%	-4%	7%	·	-3%
OCC1OC([S-])[C@H](O)C(O)C1O.[Au+] (stereo not given in full)	·	·	·	·	-7%	·
COc1ccc(C)cc1NC(=O)N1CCCn2nc(C)cc21	·	·	·	·	·	-1%
CCOc1ccc(CCNC(=O)Cn2ccc3cc(S(=O)(=O)N4CCCCC4)ccc32)cc1	·	·	·	·	·	0%
